Compound activity (PubChem)
Sampled rows, rich in hits. Any-hit rate of the full collection: about 3.1%.
Rtt109 HAT inh: inhibitors of C. albicans Rtt109/Vps75 HAT, primary screen, biochemical, ThioGlo CoA-SH fluorescence, plate reader; Histone acetyltransferase RTT109 (Candida albicans (strain SC5314 / ATCC MYA-2876)), …; purified Rtt109/Vps75, 4 h; inhibition, % at 34.9 µM; 0.16% of 330,000 active; AID 540336, 2011;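 active means inhibition of at least 50% in every replicate; inconclusive means best replicate reaches 50% inhibition but some replicates fall short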
Target sequence (Q5AAJ8 whole entry, looked up): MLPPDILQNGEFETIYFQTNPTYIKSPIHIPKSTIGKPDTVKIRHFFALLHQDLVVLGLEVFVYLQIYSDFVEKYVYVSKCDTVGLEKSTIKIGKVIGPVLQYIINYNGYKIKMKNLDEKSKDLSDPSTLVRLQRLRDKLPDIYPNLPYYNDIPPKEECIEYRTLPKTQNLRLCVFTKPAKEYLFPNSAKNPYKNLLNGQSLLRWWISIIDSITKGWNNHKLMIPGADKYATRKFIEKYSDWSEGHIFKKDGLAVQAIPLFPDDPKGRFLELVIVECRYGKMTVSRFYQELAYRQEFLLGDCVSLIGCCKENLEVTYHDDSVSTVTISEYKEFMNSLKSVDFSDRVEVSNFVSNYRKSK
MITF TRPM1 HTS: activators of MITF-driven TRPM1 promoter reporter, primary screen, cell-based, SK-MEL-5, luciferase, single point. SK-MEL-5 TRPM1-promoter luciferase, 24 h; % of positive control, neutral wells = 0. 0.75% of 300,000 active. activation, % at 12.5 µM. AID 588334, 2011;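 active means mean activation of at least 80% with every replicate also reaching 80%; inconclusive means mean reaches 80% but some replicate falls short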;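 further: 0% = neutral control wells and 100% = parthenolide positive control wells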
esBAF inh: Bmi1 luciferase reporter increase in mESCs, primary screen, esBAF inhibitor project, mouse ES cells, Bmi1 luciferase knock-in, single point; 24 h; 100% = twice the neutral-well signal; reporter increase, % at 12.5 µM; 2% of 350,000 active; in the data active means activation above about 40%; inconclusive means no clear call, values can overlap the other calls;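 further: 0% = median of the plate's neutral control wells and 100% = double that signal; a rise in the Bmi1 reporter signal indicates esBAF inhibition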
Statin myotox sup: suppressors of statin myotoxicity in C2C12 myotubes, primary screen, cell-based, single point, plate reader. C2C12 myotubes + simvastatin, ATP luminescence, 48 h; scaled: DMSO 0, geranylgeraniol control 100. rescue of ATP level, % at 7.49 µM. 0.78% of 330,000 active;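 active means mean ATP rescue above about 67%, or every replicate alone reaching that limit, limit read from the data, passing the limit was not always enough; inconclusive means no clear call, values can overlap the other calls; inactive means mean under the limit and some replicate under it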;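 further: myotubes were challenged with 10 µM simvastatin during compound exposure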
Wnt bcat act: Wnt/beta-catenin pathway activators, primary screen, cell-based, plate reader, single point; 1.2% of 300,000 active; activation, % at 9.35 µM; Wnt/beta-catenin reporter cell assay, activator; in the data active means activation above about 30%, passing the limit was not always enough; inconclusive means no clear call, values can overlap the other calls;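 further: 0% = neutral control wells and 100% = positive control wells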
* marks the source's active call; other numbers are inactive results; ? = inconclusive; . = no result shown; ! = not active in a repeat.

SMILES	Rtt109 HAT inh	MITF TRPM1 HTS	esBAF inh	Statin myotox sup	Wnt bcat act
CCCCCCc1ccc(-c2ccc(C#N)cc2)cc1	.	.	.	.	4
C[C@@H]1CN([C@H](C)CO)C(=O)Cc2cc(NC(=O)Nc3ccc(C(F)(F)F)cc3)ccc2O[C@@H]1CN(C)C(=O)NC1CCCCC1	.	.	-2	-78	.
O=C(COC(=O)C1CC2C=CC1C2)Nc1ccc2c(c1)OC(F)(F)O2 (configuration not stated)	18	-2	3	-8	.
CN(CC(=O)Nc1cccc(F)c1)C(=O)CCNC(=O)c1ccc(Br)cc1	0	13	23	2	5
CC(=O)Nc1cccc(NC(=O)c2ccc(COc3ccccc3)cc2)c1	-3	154*	98*	7	-2
N/C(=N\OC(=O)CCC1CCCC1)c1ccccn1	2	33	.	.	52*
Cc1nc(C)c(-c2csc(NCc3ccco3)n2)s1	-4	68	62*	-16	11
CC(C)(C)c1ccc(C(=O)NCCc2ccccc2)cc1	-1	?	-21	-20	29
C[C@H](CO)N1C[C@H](C)[C@H](CN(C)C(=O)Nc2ccc3c(c2)OCO3)Oc2ccc(NC(=O)CCN3CCOCC3)cc2C1=O	.	.	-1	-20	.
C/C(Cc1ccccc1)=N\NC(=O)CNC(=O)c1cccc(Cl)c1	2	-3	.	.	33*
C[C@@H]1CN([C@H](C)CO)C(=O)c2cc(-c3ccccc3)cnc2O[C@H]1CN(C)C(=O)C1CCCCC1	.	.	5	2	.
Cc1[nH]n(C(N)=S)c(=O)c1N=Nc1cccc(C(F)(F)F)c1	0	37	.	.	27
COc1cccc(CNC(=O)CCC2CCCN(C(=O)c3cc4ccccc4o3)C2)c1 (configuration not stated)	-1	84*	62*	9	25
O=C(O)C[C@H]1C=C[C@@H](NC(=O)c2ccccc2F)[C@H](CO)O1	.	.	2	-19	.
O=C(N/N=C/c1ccccc1)c1cc(-c2ccc3c(c2)OCO3)n[nH]1	.	12	49*	-2	-7
COc1ccc(S(=O)(=O)Nc2ccc3c(c2)C(=O)N([C@H](C)CO)C[C@@H](C)[C@H](CN(C)S(=O)(=O)c2cccs2)OCCCC[C@H](C)O3)cc1	.	.	2	102*	.
C=CCN(C(=O)C1CC(=O)N(C2CCCC2)C1)c1nc(-c2ccc(S(C)(=O)=O)cc2)cs1 (configuration not stated)	-2	46	54*	-21	15
CC(=O)Nc1cccc(-c2nc3ccccc3s2)c1	-14	20	37	-26	12
O=C(c1ccc2c3n(nc2c1)-c1ccccc1CO3)N1CCCCC1	0	20	5	-256	20
O=C(Nc1nc2ccc(F)cc2s1)c1ccc([N+](=O)[O-])o1	.	.	88*	37	71*
CC1(c2ccc(NC(=O)c3ccccc3F)cc2)CC1(Cl)Cl (configuration not stated)	-3	.	63*	-55	19
N#Cc1c(-c2ccc(Cl)cc2)ccn2nc(C3CCCCC3)nc12	-5	90*	.	.	26
CN(C)CCCNC(=O)[C@@H]1[C@@H](CO)[C@@H]2Cn3c(ccc(-c4ccccc4)c3=O)[C@@H]2N1C	.	.	3	-9	.
COc1ccc(-c2coc3cc(O)cc(O)c3c2=O)cc1OC	-1	67	54*	12	25
COc1ccc(C(CC(=O)c2ccc(C)cc2)Sc2ccccc2N)cc1 (configuration not stated)	.	.	60*	23	47*
SMILES	Rtt109 HAT inh	MITF TRPM1 HTS	esBAF inh	Statin myotox sup	Wnt bcat act
N#Cc1c(Nc2ccccc2Cl)s[nH]c1=O	109*	.	.	.	-1
CC1CCN(c2nc3ccc(C(=O)NCCCN4CCCCC4C)cc3s2)CC1 (configuration not stated)	-1	.	72*	-23	1
Nc1nc(SCc2ccccn2)c2ncn(C3CCCC3)c2n1	-6	14	44*	3	0
Cc1ccc(C(=O)/C=C/Nc2ccc([N+](=O)[O-])cc2Br)cc1	-3	87*	?	.	11
CCC(=O)Nc1ccc2c(c1)C(=O)N(C)C[C@@H](OC)[C@@H](C)CN(Cc1ccccn1)[C@@H](C)CO2	.	.	-7	3	.
Cc1cccc(NC(=O)Cc2noc3ccccc23)c1C	-1	15	.	.	4
CCCCN1C(=O)NC(NC(C)=O)(C(F)(F)F)C1=O (configuration not stated)	6	-3	-9	105*	-2
CN(C)C(=O)[C@@H]1[C@@H](CO)[C@@H]2Cn3c(ccc(-c4ccccc4)c3=O)[C@H]1N2Cc1ccccn1	.	.	-3	-3	.
COc1ccc(-c2ccc3c(c2)O[C@H](CN(C)CC2CCOCC2)[C@H](C)CN([C@@H](C)CO)S3(=O)=O)cc1	.	.	-2	15	.
CCN1C(=O)/C(=C\N(C(C)=O)c2ccccc2)OC1=S	7	6	45*	-6	.
O=C(OCC(=O)N1CCc2ccccc2C1)c1c(F)cccc1Cl	4	115*	30	-2	55*
C[C@H]1CN([C@@H](C)CO)C(=O)Cc2cc(NS(=O)(=O)c3cn(C)cn3)ccc2O[C@@H]1CN(C)Cc1ccc(-c2ccccc2)cc1	.	.	-3	88*	.
Clc1ccccc1-c1nc(-c2ccncc2)no1	-2	36	13	-7	49*!
O=C(NC(=S)Nc1ncccn1)c1ccc(F)cc1	-6	101*	62*	11	7
CN(C)NC(=S)Nc1cccc(C(F)(F)F)c1	-6	-3	-9	-6	0
COc1ccc(-c2cc(C(=O)N3CCCC3)no2)cc1	1	-16	.	.	29
O=C(c1cc(-c2ccc(F)cc2)on1)N1CCCc2ccccc21	-2	33	14	-1	8
CC(C)(CNC(=O)c1cccc(S(=O)(=O)N2CCCCC2)c1)N1CCOCC1	.	.	14	6	119*
CNC(C)C#Cc1ccc2oc3cc(C)c(C)cc3c(=O)c2c1 (configuration not stated)	11	24	?	-12	18
CC1CCc2c(sc3ncn(CCO)c(=O)c23)C1 (configuration not stated)	3	74	53*	8	11
CC(=O)N1c2ccc(S(=O)(=O)NCCC(=O)NCc3ccc(Cl)cc3)cc2CC1C (configuration not stated)	3	-6	2	12	-3
COc1ccc(-c2nc(-c3cccnc3)no2)cc1	6	.	.	.	53*
O=C(O)c1ccc(N/N=C/c2ccc(-c3ccc(Br)cc3)o2)cc1	16	21	29	72*	-6
COC(=O)c1cccc(Oc2cccc(Cl)n2)c1	54*	15	0	-7	0
CCOC(=O)c1ccc(CC(=O)c2ccc(O)cc2O)o1	-1	-50	49*	3	.
O=C(O)C(=O)/C(=C\c1ccccc1)c1ccc2ccccc2n1	0	6	37	4	.
C[C@@H]1CN([C@@H](C)CO)C(=O)Cc2cc(NC(=O)C3CC3)ccc2O[C@@H]1CN(C)Cc1ccc2c(c1)OCO2	.	.	-4	-44	.
